KinaseGlo FLuc – counter-screen: inhibitors of Kinase-Glo firefly luciferase | Q27757 | Kinase-Glo luciferase, ATP luminescence, 8 min | Potency, µM (doses to about 38.3 µM), for inactives: at the highest dose activity change, negative = inhibition, hits mostly inhibitors | AID 1379 | 200,000 tested, 0.28% active; active means well fitted inhibition curve with a large enough effect; inconclusive means small, poorly fitted or top-dose-only effect; further: potency means the concentration at half of the fitted maximal effect; nearly all actives have a fitted effect of over 60% in size
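Light output from Kinase-Glo luciferase with luciferin and 10 uM ATP in 50 mM imidazole pH 7.2, KCl, MgCl2, Tween 20, BSA; compound pin-delivered, 8-min ambient incubation, then luminescence read.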
KCNH2 WT inh – blocks the wildtype human KCNH2 potassium channel | activity change, % at 1.84 µM | Q12809 | 340,000 tested, 0.37% active | U2OS, BacMam KCNH2, thallium flux FluxOr; hits give low values;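 active means maximum activity change below -70%; inconclusive means maximum activity change between -70% and -50%; inactive means maximum activity change above -50%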
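U2OS cells were transduced with wild-type KCNH2 virus (2.03 x 10^8 / mL) for 4 h at room temperature, then cultured overnight at 37 C. Thallium flux was read with FluxOr dye. Rate constants were normalized to DMSO controls.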
KCNH2 3.1 block – inhibitors of human KCNH2 3.1 potassium channel isoform | 340,000 tested, 0.95% active | U2OS KCNH2 3.1, thallium flux FluxOr; hits give low values | AID 720553 | activity change, % (tested at about 1.8 µM);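 active means maximum activity change below -70%; inconclusive means maximum activity change from -70% to -50%; inactive means maximum activity change above -50%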;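 further: thallium influx rate constant from kinetic fluorescence after stimulation buffer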
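Normalized rate constant (relative to positive and negative DMSO controls) derived from a 2 min kinetic fluorescence read after stimulation; U2OS cells expressing the 3.1 isoform via virus at 1.77 x 10^8 /mL.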
Numbers without * were called inactive; ? = inconclusive; / = no result given; [ ] = remark or other dose. The list is not random: actives were taken first. Their share in the collection is about 1.2%. On the % scale 0 is the no-effect control and ±100 the full control effect.

SMILES	KinaseGlo FLuc	KCNH2 WT inh	KCNH2 3.1 block
O=[N+]([O-])c1ccc(C(O)CN2CCN(C/C=C/c3ccccc3)CC2)cc1 (configuration not stated)	/	-93.7*	-112.7*
COc1ccc(NC(=O)Cc2ccc(Cl)cc2)cc1S(=O)(=O)N1CCCCC1	/	5.3	-18.0
CCCCCC(=O)NC(=S)Nc1ccc(N2CCCCC2)c(Cl)c1	/	5.5	-4.9
CC(C)(C)c1ccc(Cn2c(=N)n(CC(O)c3ccco3)c3ccccc32)cc1 (configuration not stated)	-4.1%	-84.8*	?
CN1CCN(C(=O)c2cnn(-c3ccccc3)c2NC(=O)c2ccccc2)CC1	-1.5%	3.9	-7.9
C[C@H]1Cc2c(-c3ccccc3)nc3c(c2CO1)CN(S(=O)(=O)c1ccc2c(c1)OCCN2C)CC3	-6.7%[7.66 µM]	/	/
O=C(COC(=O)c1ccc(Br)o1)NCc1ccc(Cl)cc1	/	3.7	2.2
COc1cccc(CNC(=O)CCC2CCCN(C(=O)CCn3cncn3)C2)c1 (configuration not stated)	-3.2%	2.9	-94.3*
CCCCC#Cc1nc(NC)c2ncn([C@@H]3O[C@@H](CO)[C@H](O)[C@H]3O)c2n1	-2.0%	/	/
O=C1CN(C(=O)COC(=O)Cc2ccccc2F)c2ccccc2N1	/	-20.7	1.2
CCN(CC)CCSc1nc2c([nH]1)c(=S)n(C)c(=O)n2C	/	-1.6	8.6
C/C(=N/N=C/c1ccc(N(C)C)cc1)c1ccccc1	8.91µM*	-1.4	2.1
CCOC(=O)N1CCN(S(=O)(=O)N2CCCC(C(=O)NCc3cc(Br)ccc3OC)C2)CC1 (configuration not stated)	/	17.8	-11.6
COc1ccc(CCN2CCCC(CN(C)Cc3cc(OC)ccc3OC)C2)cc1 (configuration not stated)	/	70.2	-40.1
CCc1ccc(N2CC(C(=O)NC3CCCCC3C)CC2=O)cc1 (configuration not stated)	/	-2.0	-8.3
CCC[N+](CC#Cc1ccccc1)(CCC)CC(=O)OCC	-0.7%	23.1	-71.0*
CCOc1ccc(OCCC(=O)OCC(=O)N(CC)c2c(N)n(Cc3ccccc3)c(=O)[nH]c2=O)cc1	/	-6.6	-1.0
O=C(Nc1ccccn1)c1ccc2c(c1)OCO2	11.2µM*	-1.1	12.2
CCCCc1nc2c(c3c1C[C@H](C)OC3)CN(S(=O)(=O)c1ccc(NC(C)=O)cc1)CC2	-8.2%[7.66 µM]	/	/
CCN(CC)CCC(=O)N1C/C(=C/c2ccccc2)C(=O)/C(=C\c2ccccc2)C1	/	31.6	-32.1
CCOc1ccc(S(=O)(=O)N(C)c2ccc(OCC(=O)N3CCOCC3)cc2)cc1	4.2%	0.1	2.7
CC1CCCCN1C(=O)COC(=O)c1cc(Cl)c2c(c1)OCO2 (configuration not stated)	/	3.3	-6.0
OC(COc1ccccc1)CN1CCN(C(c2ccccc2)c2ccccc2)CC1 (configuration not stated)	/	-119.8*	-108.7*
CCCCn1c(=N)n(CC(O)COc2ccc(C)cc2)c2ccccc21 (configuration not stated)	-6.9%	-83.3*	-90.2*
O=C(COc1ccc2ccccc2c1)Nc1nccs1	-19.3%	-4.0	9.4
SMILES	KinaseGlo FLuc	KCNH2 WT inh	KCNH2 3.1 block
COc1ccc2c(c1)O[C@@H]1c3ccc(OC)cc3OCC21 (some centres not stated)	-1.7%	/	/
COc1ccc(NC(=O)Nc2ccccc2SC)cc1	10µM*	-14.6	/
O=C(NCCCNC(=O)c1cc(Cl)ccc1Cl)c1ccccn1	/	-5.6	3.5
CSc1cccc(CN2CCC(CO)(Cc3ccccc3)CC2)c1	-2.9%	1.3	-17.4
COc1ccc(C(=O)N2CCN(C3CCCCC3)CC2)cc1OC	/	-10.6	-74.6*
COc1cc(OC)c(CN2CCC(CO)(CCOc3ccccc3)CC2)c(OC)c1	-2.9%	-104.8*	/
CCOc1cc(/C=C(\C#N)C(=O)NCC2CCCO2)ccc1O (configuration not stated)	0.9%	1.9	-3.7
COc1ccc(CCN2CC(C(=O)NCc3ccon3)CCC2=O)cc1 (configuration not stated)	/	-3.3	5.1
O=C(NCc1ccco1)c1cc(NS(=O)(=O)c2cccc([N+](=O)[O-])c2)ccc1O	-0.6%	-152.1*	-198.1*
CC(=O)Nc1c(Cl)c(Cl)c2c(c1Cl)Cc1cc(Cl)ccc1-2	/	-4.5	19.3
COc1ccc(CNc2ncnc3ccc(-c4ccccc4CN(C)C)cc23)c(OC)c1	-3.0%	/	/
NC(=O)COc1ncnc2scc(-c3ccc(F)cc3)c12	-0.1%	-9.6	-8.3
COc1ccc(C(=O)OCC(=O)NC(C)CCc2ccccc2)cc1 (configuration not stated)	/	-6.3	3.4
COc1cc(C2C3=C(COC3=O)Oc3cc4c(cc32)OCO4)cc(OC)c1OC(C)=O (configuration not stated)	/	0.7	-3.9
CCCCn1c(=N)n(CC(O)COc2ccccc2)c2ccccc21 (configuration not stated)	-5.5%	8.1	-22.7
O=c1cc(SCc2ccc(Cl)cc2Cl)nc[nH]1	/	22.4	-13.2
O=C(/C=C\Nc1ccc2c(c1)OCO2)c1cccs1	12.6µM*	-3.1	-2.1
Cc1nc(/C=C/c2ccccc2)cc(/C=C/c2ccccc2)n1	16.9%	1.2	-4.5
N#Cc1cc(-c2ccccc2)cnc1Sc1ccc(Cl)cc1	3.1%	-5.4	-19.6
O=C1C(O)=C(O)C(=O)c2ccccc21	/	1.7	-9.3
Cc1ccc(-c2nn3c(C)nnc3s2)cc1N	-4.8%	-289.5*	11.6
CCC(=O)c1ccc(OCC(O)CN2CCOCC2)cc1 (configuration not stated)	7.5%	15.0	3.2
Cn1cc(S(=O)(=O)NCCc2ccccc2)c(=O)n(C)c1=O	/	0.2	23.4
Cc1ccc(-n2cccn2)c(CN2CCCC(C(=O)c3sccc3C)C2)c1 (configuration not stated)	/	7.7	1.3
CC(Sc1nnc(C(F)(F)F)n1C)C(=O)Nc1ccc(N2CCOCC2)cc1 (configuration not stated)	/	-140.1*	-185.6*
SMILES	KinaseGlo FLuc	KCNH2 WT inh	KCNH2 3.1 block
Cc1ccc(-c2nn3c(C)nnc3s2)cc1NC(=O)C(C)C	-4.9%	4.6	1.3
CC(Nc1nc(N2CCNCC2)nc2ccccc12)c1ccccc1 (configuration not stated)	0.1%	11.8	-17.0
CCCN1CCN(C(=O)Cn2cnc3ccc(S(=O)(=O)N4CCC(C)CC4)cc3c2=O)CC1	0.1%	-1.5	-85.3*
O=C(Cn1nnc(-c2ccc(F)cc2)n1)N1CCCCC1	2.7%	-8.4	2.9
CC(C)NC(=S)N(C)C1(c2ccccc2Cl)CCCCC1=O (configuration not stated)	2.9%	-11.9	-93.2*
Cc1cc(=O)[nH]c(SCC(=O)Nc2c(C)n(C)n(-c3ccccc3)c2=O)n1	/	-17.5	-15.4
O=C1C=CC(=O)N1c1ccccc1N1C(=O)C=CC1=O	/	-135.1*	-192.7*

Compound activity deposited in PubChem BioAssay by National Center for Advancing Translational Sciences (NCATS).
